A selection: hits, their analogues and other compounds. The true share with any hit is near 4.2%.
tim10-1 inh: growth inhibitors of tim10-1 mutant yeast; S. cerevisiae tim10-1 ts strain growth, BacTiter-Glo, 24 h; inhibition, % at 20 µM; 330,000 tested, 2.2% active;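 active means inhibition of at least 40%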;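 further: mutant grown at 25 °C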
NALP1 yeast inh: inhibitors of NALP1 inflammasome in yeast | 280,000 tested, 0.61% active | inhibition, % at 10 µM | S. cerevisiae NALP1/ASC/caspase-1 growth, X-gal OD620, 72 h; in the data active means inhibition mostly above about 24%, no sharp cut-off; inactive means mostly below about 32%
V-ATPase pHluor: alters yeast V-ATPase proton transport. S. cerevisiae, pHLuorin cytosolic pH fluorescence. response, % at 10 µM. 350,000 tested, 0.37% active. AID 504577; in the data active means response mostly above about 7.3%, no sharp cut-off; inactive means mostly below about 5.4%; further: actives read high
NALP3 yeast inh: NALP3 inhibition in yeast; inhibition, % at 10 µM; Yeast reconstituted NLRP3/ASC/caspase-1, beta-gal luminescence, 24 h; 330,000 tested, 0.39% active;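 active means inhibition of 50% or more; inactive means inhibition below 50%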
TIM10 inh: TIM10 yeast growth inhibition | S. cerevisiae TIM10 strain growth, BacTiter-Glo luminescence, 24 h | inhibition, % at 10 µM | 330,000 tested, 1.4% active;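 active means inhibition of 40% or more at the single tested concentration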;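 further: wild-type TIM10 isogenic control strain grown at permissive 25 °C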
tim23-1 inh: inhibits growth of tim23-1 mutant yeast; AID 463212; S. cerevisiae tim23-1 growth, BacTiter-Glo luminescence, 24 h; 330,000 tested, 1.3% active; inhibition, % at 20 µM;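 active means growth inhibition of the mutant yeast at or above 50%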;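 further: temperature-sensitive mutant grown at 25 °C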
tim10-1 confirm: tim10-1 yeast growth inhibition, confirmed; shares compounds with tim10-1 inh; S. cerevisiae tim10-1 ts strain growth, BacTiter-Glo, 24 h; inhibition, % at 20 µM; 7,400 tested, 56% active; AID 463213;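 active means inhibition of yeast growth at or above a set limit in either of two repeat tests at 20 µM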;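 further: tim10-1 mutant grown at permissive 25 °C to find synthetic lethal compounds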
TIM10 conf: TIM10 yeast growth inhibition, confirmed; shares compounds with TIM10 inh; S. cerevisiae tim10 strain growth, BacTiter-Glo luminescence, 24 h; inhibition, % at 10 µM; 4,600 tested, 63% active;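 active means inhibition of yeast growth at or above a set limit in either of two replicates at 10 µM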; further: this counterscreen used the strain with wild-type TIM10
Each line names hits and unclear results; the compound was inactive in the other large screens (follow-up assays come after a bar, where shown).

CCN1C(=O)[C@H]2[C@@H](c3ccc(-c4ccc5c(c4)OCO5)c(OC)c3)N[C@@](CC(C)C)(C(=O)OC)[C@H]2C1=O	none (no result: NALP1 yeast inh)
CN(Cc1cccc(Cl)c1)C(=O)C1CSC2(C)CCC(=O)N12 (centres undefined)	none
O=[N+]([O-])c1ccc(/C=N/n2cnc3ccccc32)s1	tim10-1 inh 49, NALP1 yeast inh 54, TIM10 inh 79 | tim10-1 confirm 57 | TIM10 conf 90
CCOC(=O)c1sc2nc(N3CCOCC3)c3c(c2c1N)CCC3	none
CCOc1ccc(N2C(=O)CCC2=O)cc1	none (no result: NALP1 yeast inh)
COc1ccc(C(=O)NC(=S)N(Cc2ccccc2)Cc2ccccc2)cc1	tim10-1 inh 47, TIM10 inh 48 | tim10-1 confirm 35 | TIM10 conf 39
FC(F)(F)c1ccc(/C=N/NC(=S)NC2CCCCC2)cc1	none
O=c1ccnc(SCc2ccccc2Cl)[nH]1	none
CCOC(=O)c1sc(Nc2ccc(C)cc2C)nc1C	tim10-1 inh 48, TIM10 inh 63 | tim10-1 confirm inactive | TIM10 conf 40
COC(=O)/C=C1\OC(c2ccccc2)=CC1=O	tim10-1 inh 42, TIM10 inh 40 (no result: V-ATPase pHluor) | tim10-1 confirm inactive | TIM10 conf 32
FC(F)(F)c1cccc(Cc2noc(CN3CCC(c4ccncc4)CC3)n2)c1	tim10-1 inh 44, TIM10 inh 42 | tim10-1 confirm 42 | TIM10 conf 43
CC[n+]1c(/C=C/c2ccc(OC(C)=O)c(OC)c2)ccc2ccccc21	none
CC1CCCCN1S(=O)(=O)c1ccc2c(c1)CCN2C(=O)C1CCC1 (centres undefined)	tim10-1 inh 42, TIM10 inh 44 | tim10-1 confirm 40 | TIM10 conf inactive
Cc1cccc(N2C(=O)CC(Sc3ccccc3C(=O)O)C2=O)c1 (centres undefined)	tim10-1 inh 49, NALP1 yeast inh 78, TIM10 inh 41 | tim10-1 confirm 46 | TIM10 conf inactive
COC(=O)c1cc(N2C(=O)C3C(C2=O)C2(C)C=CC3(C)O2)ccc1Cl (centres undefined)	tim10-1 inh 53, TIM10 inh 83 (no result: V-ATPase pHluor) | tim10-1 confirm 76 | TIM10 conf 90
O=C(Cn1c(=O)[nH]c2ccccc2c1=O)Nc1ccc2c(c1)OCCO2	none
Cc1cc(C)c(C(=O)c2ccccc2)c(C)c1	none (no result: tim10-1 inh, NALP1 yeast inh, NALP3 yeast inh, TIM10 inh, tim23-1 inh)
CCS(=O)(=O)c1ccc2oc(Nc3cc(C)cc(C)c3)nc2c1	tim10-1 inh 47, TIM10 inh 43 | tim10-1 confirm 37 | TIM10 conf 37
O=C(NC(=S)N1CCN(c2ccc(F)cc2)CC1)C12CC3CC(CC(C3)C1)C2	none
CCOc1cc(C(N)=O)cc(Cl)c1OCC	none
CCOC(=O)Cc1csc(NC(=O)c2ccncc2)n1	none
O=C(CN1C(=O)NC2(CCCCCC2)C1=O)NCCc1ccccc1	none (no result: NALP1 yeast inh)
CCOC(=O)c1sc(NC(=O)Cc2c(F)cccc2Cl)nc1C	tim10-1 inh 47, TIM10 inh 44 | tim10-1 confirm 43 | TIM10 conf 36
CC(C)c1ccc(S(=O)(=O)c2ccc(NN)cc2)cc1	tim10-1 inh 44, TIM10 inh 42 | tim10-1 confirm 34 | TIM10 conf 31
Cc1cccc(C)c1N=Cc1c(O)n(-c2nccs2)c(=O)c2ccccc12	tim10-1 inh 46, TIM10 inh 55 | tim10-1 confirm 41 | TIM10 conf inactive
O=C(CNC(=O)Cc1ccccc1)NCC(=O)N1CCN(C(c2ccccc2)c2ccccc2)CC1	none (no result: NALP1 yeast inh)
O=C(NC(=S)NCc1ccccc1)c1cccnc1	none
Cc1nc(N)sc1N=Nc1ccc(Br)cc1	tim10-1 inh 44, TIM10 inh 60 | tim10-1 confirm 29 | TIM10 conf 58
Cc1ccsc1C(=O)N/N=C/C=C/c1ccccc1[N+](=O)[O-]	tim10-1 inh 48, TIM10 inh 62 | tim10-1 confirm 48 | TIM10 conf inactive
Cc1cccc(Oc2cc(NC(=O)c3ccccc3)cc([N+](=O)[O-])c2)c1	tim10-1 inh 44, TIM10 inh 53 | tim10-1 confirm 36 | TIM10 conf inactive
CCOCCc1nnc(NC(=O)COC)s1	none
COc1ccc(OCC(=O)O/N=C(\N)Cc2cccs2)cc1	none
CCn1ncc(/C=N/N=C2\CCC3C4CCc5cc(O)ccc5C4CCC23C)c1C (centres undefined)	none
CC(=O)C1=C(C)Nc2ncnn2C1c1ccccc1 (centres undefined)	none
N/C(Cc1cccc2ccccc12)=N\OC(=O)c1ccc2c(c1)OCO2	tim10-1 inh 48, TIM10 inh 60 | tim10-1 confirm 39 | TIM10 conf 32
CCC(=O)Nc1nc(C)c(-c2csc(Nc3ccccn3)n2)s1	tim10-1 inh 40, TIM10 inh 42 | tim10-1 confirm inactive | TIM10 conf 47
CCN(CC)CCNC(=O)c1cc2cc3ccc(OC)cc3nc2o1	none
Cc1ccc(CSCC(=O)N2CCN(Cc3ccc4c(c3)OCO4)CC2)cc1	tim10-1 inh 57, TIM10 inh 41 | tim10-1 confirm 41 | TIM10 conf inactive
CCCn1c(/C=C/c2ccccc2)nc2ccccc21	tim10-1 inh 42, TIM10 inh 42 | tim10-1 confirm inactive | TIM10 conf inactive
C/C(CC(=O)Nc1ccc(C)c(Cl)c1)=N\NC(=O)Cc1ccccc1	none
COc1ccc2c(c1O)C(=O)c1ccccc1C2=O	none (no result: V-ATPase pHluor)
COc1cc2sc(-c3ccccc3OC)c(-c3ccc(O)cc3)c2cc1OC	none (no result: NALP1 yeast inh)
CN1CCN(S(=O)(=O)c2ccc(=O)[nH]c2)CC1	none
CN1C(=O)c2cccc3c(S(N)(=O)=O)ccc1c23	none
S=c1[nH]nc(COc2ccccc2)n1/N=C/C(Cl)=C/c1ccccc1	tim10-1 inh 60, TIM10 inh 52 | tim10-1 confirm 56 | TIM10 conf 46
COC(=O)CCCn1c(C)cc(C(=O)CCl)c1C	tim10-1 inh 45, TIM10 inh 42 | tim10-1 confirm 37 | TIM10 conf 36
COc1ccc(CC(=O)O/N=C(\N)Cc2cccc3ccccc23)cc1	tim10-1 inh 44, TIM10 inh 48 | tim10-1 confirm 50 | TIM10 conf 53
CCOC(=O)c1sc(NC(=O)CSc2nc(-c3ccco3)cc(C(F)(F)F)n2)c(C(=O)OC)c1C	none
COc1cc(OC)c(OC)cc1CN1CCCC(C(=O)N2CCCC2)C1 (centres undefined)	none
COc1ccc(N(CC(=O)N/N=C/c2ccc(C(=O)O)cc2)S(=O)(=O)c2ccc(NC(C)=O)cc2)cc1	none
COc1cccc(C(=O)C(CCC#N)c2ccccc2)c1 (centres undefined)	none (no result: tim10-1 inh, NALP1 yeast inh, NALP3 yeast inh, TIM10 inh, tim23-1 inh)
